# Measurements from the supplement of paper PMC4022240.
# ± gives the standard deviation.
# T1: HaloTag-ATRX ADD domain (163-292)
# T1 chain: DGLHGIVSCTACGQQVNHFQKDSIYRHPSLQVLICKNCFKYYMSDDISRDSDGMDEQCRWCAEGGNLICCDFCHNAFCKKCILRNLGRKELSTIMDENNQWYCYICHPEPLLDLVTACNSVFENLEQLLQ
# Legend:
# Assay in all cases: peptide microarray binding signal (635 nm), min-max normalized on array (fraction of array maximum); higher = stronger binding
# Details in all cases: peptide region: H3 11-23
# [1] = target: T1, HaloTag-ATRX ADD domain (163-292)
# Method in brief: (§1)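 Within each library, mean intensities of triplicate spots were min-max scaled to give the binding signal. The spots were histone 13-mer peptide–cellulose conjugates on nitrocellulose with a Cy3 tracer, blocked overnight at 4°C. They were then probed for 1 h at 4°C using biotin-labelled HaloTag reader fusions (10 nM to 1 μM) with streptavidin-Alexa Fluor 647 or rabbit histone antibodies (1:10,000 to 1:2,000) with anti-rabbit Alexa 647, and scanned at 635 nm for signal and 532 nm for misprints on an Axon GenePix 4000B.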
# [2] = target: HaloTag-ING2 PHD (mouse Ing2 200-280)
# Method in brief: as §1
# [3] = target: anti-H3K4me3 antibody ab8580
# Method in brief: as §1
# [4] = target: anti-H3K9me3 antibody ab8898
# Method in brief: as §1
# [5] = peptide modifications: H3K14me2 H3K18ac, binder concentration: 1:2,000 dilution
# [6] = peptide modifications: H3K14me2 H3K18ac, binder concentration: 1:10,000 dilution
# [7] = peptide modifications: H3K14ac H3R17me1, binder concentration: 1:2,000 dilution
# [8] = peptide modifications: H3K14ac H3R17me1, binder concentration: 1:10,000 dilution
# [9] = peptide modifications: H3K14me1 H3K18me1, binder concentration: 1:2,000 dilution
# [10] = peptide modifications: H3K14me1 H3K18me1, binder concentration: 1:10,000 dilution
# [11] = peptide modifications: H3K14ac H3K18me1, binder concentration: 1:2,000 dilution
# [12] = peptide modifications: H3K14ac H3K18me1, binder concentration: 1:10,000 dilution
# [13] = peptide modifications: H3K14ac H3R17cit, binder concentration: 1:2,000 dilution
# [14] = peptide modifications: H3K14ac H3R17cit, binder concentration: 1:10,000 dilution
# [15] = peptide modifications: H3K14me1 H3K18me3, binder concentration: 1:2,000 dilution
# [16] = peptide modifications: H3K14me1 H3K18me3, binder concentration: 1:10,000 dilution
# [17] = peptide modifications: H3K14me1 H3R17me2s, binder concentration: 1:2,000 dilution
# [18] = peptide modifications: H3K14me1 H3R17me2s, binder concentration: 1:10,000 dilution
# [19] = peptide modifications: H3K14me1 H3K18me2, binder concentration: 1:2,000 dilution
# [20] = peptide modifications: H3K14me1 H3K18me2, binder concentration: 1:10,000 dilution
# [21] = peptide modifications: H3K14me1 H3R17me1, binder concentration: 1:2,000 dilution
# [22] = peptide modifications: H3K14me1 H3R17me1, binder concentration: 1:10,000 dilution
# [23] = peptide modifications: H3K14me2, binder concentration: 1:2,000 dilution
# [24] = peptide modifications: H3K14me2, binder concentration: 1:10,000 dilution
binder,measurement,setting,value
TGGKAPRKQLATK [H3 11-23 T G G Kme2 A P R Kac Q L A T K],peptide microarray binding signal,"[1]; peptide modifications: H3K14me2 H3K18ac, binder concentration: 50 nM",0.00868 ± 0.00034
same,peptide microarray binding signal,"[1]; peptide modifications: H3K14me2 H3K18ac, binder concentration: 500 nM",0.0165 ± 0.0015
same,peptide microarray binding signal,"[2]; peptide modifications: H3K14me2 H3K18ac, binder concentration: 10 nM",0.0173 ± 0.003
same,peptide microarray binding signal,"[2]; peptide modifications: H3K14me2 H3K18ac, binder concentration: 100 nM",0.0242 ± 0.0017
same,peptide microarray binding signal,[3]; [5],0.0129 ± 0.0016
same,peptide microarray binding signal,[3]; [6],0.0111 ± 0.00098
same,peptide microarray binding signal,[4]; [5],0.00806 ± 0.00086
same,peptide microarray binding signal,[4]; [6],0.00496 ± 0.00013
TGGKAPRKQLATK [H3 11-23 T G G Kac A P Rme K Q L A T K],peptide microarray binding signal,"[1]; peptide modifications: H3K14ac H3R17me1, binder concentration: 50 nM",0.0113 ± 0.0011
same,peptide microarray binding signal,"[1]; peptide modifications: H3K14ac H3R17me1, binder concentration: 500 nM",0.0152 ± 0.00047
same,peptide microarray binding signal,"[2]; peptide modifications: H3K14ac H3R17me1, binder concentration: 10 nM",0.0182 ± 0.0058
same,peptide microarray binding signal,"[2]; peptide modifications: H3K14ac H3R17me1, binder concentration: 100 nM",0.0339 ± 0.014
same,peptide microarray binding signal,[3]; [7],0.00517 ± 0.00077
same,peptide microarray binding signal,[3]; [8],0.00719 ± 0.0015
same,peptide microarray binding signal,[4]; [7],0.00569 ± 0.00047
same,peptide microarray binding signal,[4]; [8],0.00404 ± 0.00028
TGGKAPRKQLATK [H3 11-23 T G G Kme A P R Kme Q L A T K],peptide microarray binding signal,"[1]; peptide modifications: H3K14me1 H3K18me1, binder concentration: 50 nM",0.00561 ± 0.00015
same,peptide microarray binding signal,"[1]; peptide modifications: H3K14me1 H3K18me1, binder concentration: 500 nM",0.00886 ± 0.00086
same,peptide microarray binding signal,"[2]; peptide modifications: H3K14me1 H3K18me1, binder concentration: 10 nM",0.0118 ± 0.0022
same,peptide microarray binding signal,"[2]; peptide modifications: H3K14me1 H3K18me1, binder concentration: 100 nM",0.0213 ± 0.0055
same,peptide microarray binding signal,[3]; [9],0.00619 ± 0.0022
same,peptide microarray binding signal,[3]; [10],0.00611 ± 0.00051
same,peptide microarray binding signal,[4]; [9],0.00311 ± 0.00053
same,peptide microarray binding signal,[4]; [10],0.00213 ± 5.2e-05
TGGKAPRKQLATK [H3 11-23 T G G Kac A P R Kme Q L A T K],peptide microarray binding signal,"[1]; peptide modifications: H3K14ac H3K18me1, binder concentration: 50 nM",0.00759 ± 8.2e-05
same,peptide microarray binding signal,"[1]; peptide modifications: H3K14ac H3K18me1, binder concentration: 500 nM",0.012 ± 0.00073
same,peptide microarray binding signal,"[2]; peptide modifications: H3K14ac H3K18me1, binder concentration: 10 nM",0.0187 ± 0.0021
same,peptide microarray binding signal,"[2]; peptide modifications: H3K14ac H3K18me1, binder concentration: 100 nM",0.0405 ± 0.011
same,peptide microarray binding signal,[3]; [11],0.0114 ± 0.0027
same,peptide microarray binding signal,[3]; [12],0.00725 ± 0.00036
same,peptide microarray binding signal,[4]; [11],0.00275 ± 0.00016
same,peptide microarray binding signal,[4]; [12],0.00219 ± 0.0001
TGGKAPRKQLATK [H3 11-23 T G G Kac A P Rcit K Q L A T K],peptide microarray binding signal,"[1]; peptide modifications: H3K14ac H3R17cit, binder concentration: 50 nM",0.00671 ± 0.00027
same,peptide microarray binding signal,"[1]; peptide modifications: H3K14ac H3R17cit, binder concentration: 500 nM",0.013 ± 0.00041
same,peptide microarray binding signal,"[2]; peptide modifications: H3K14ac H3R17cit, binder concentration: 10 nM",0.018 ± 0.0015
same,peptide microarray binding signal,"[2]; peptide modifications: H3K14ac H3R17cit, binder concentration: 100 nM",0.0345 ± 0.0076
same,peptide microarray binding signal,[3]; [13],0.00517 ± 0.00085
same,peptide microarray binding signal,[3]; [14],0.00297 ± 0.00013
same,peptide microarray binding signal,[4]; [13],0.00171 ± 5.6e-05
same,peptide microarray binding signal,[4]; [14],0.00127 ± 1.3e-05
TGGKAPRKQLATK [H3 11-23 T G G Kme A P R Kme3 Q L A T K],peptide microarray binding signal,"[1]; peptide modifications: H3K14me1 H3K18me3, binder concentration: 50 nM",0.00705 ± 0.00051
same,peptide microarray binding signal,"[1]; peptide modifications: H3K14me1 H3K18me3, binder concentration: 500 nM",0.0115 ± 0.00073
same,peptide microarray binding signal,"[2]; peptide modifications: H3K14me1 H3K18me3, binder concentration: 10 nM",0.0113 ± 0.00048
same,peptide microarray binding signal,"[2]; peptide modifications: H3K14me1 H3K18me3, binder concentration: 100 nM",0.0191 ± 0.00089
same,peptide microarray binding signal,[3]; [15],0.389 ± 0.079
same,peptide microarray binding signal,[3]; [16],0.473 ± 0.23
same,peptide microarray binding signal,[4]; [15],0.0513 ± 0.004
same,peptide microarray binding signal,[4]; [16],0.0139 ± 0.0023
TGGKAPRKQLATK [H3 11-23 T G G Kme A P Rme2s K Q L A T K],peptide microarray binding signal,"[1]; peptide modifications: H3K14me1 H3R17me2s, binder concentration: 50 nM",0.00793 ± 0.00067
same,peptide microarray binding signal,"[1]; peptide modifications: H3K14me1 H3R17me2s, binder concentration: 500 nM",0.0311 ± 0.0068
same,peptide microarray binding signal,"[2]; peptide modifications: H3K14me1 H3R17me2s, binder concentration: 10 nM",0.0249 ± 0.0026
same,peptide microarray binding signal,"[2]; peptide modifications: H3K14me1 H3R17me2s, binder concentration: 100 nM",0.0474 ± 0.0059
same,peptide microarray binding signal,[3]; [17],0.00508 ± 0.0026
same,peptide microarray binding signal,[3]; [18],0.0135 ± 0.0052
same,peptide microarray binding signal,[4]; [17],0.0103 ± 0.0018
same,peptide microarray binding signal,[4]; [18],0.00709 ± 0.00074
TGGKAPRKQLATK [H3 11-23 T G G Kme A P R Kme2 Q L A T K],peptide microarray binding signal,"[1]; peptide modifications: H3K14me1 H3K18me2, binder concentration: 50 nM",0.009 ± 0.00035
same,peptide microarray binding signal,"[1]; peptide modifications: H3K14me1 H3K18me2, binder concentration: 500 nM",0.018 ± 0.00081
same,peptide microarray binding signal,"[2]; peptide modifications: H3K14me1 H3K18me2, binder concentration: 10 nM",0.00913 ± 0.00044
same,peptide microarray binding signal,"[2]; peptide modifications: H3K14me1 H3K18me2, binder concentration: 100 nM",0.0241 ± 0.008
same,peptide microarray binding signal,[3]; [19],0.0068 ± 0.0002
same,peptide microarray binding signal,[3]; [20],0.00588 ± 0.00018
same,peptide microarray binding signal,[4]; [19],0.00371 ± 0.00042
same,peptide microarray binding signal,[4]; [20],0.00271 ± 4.1e-05
TGGKAPRKQLATK [H3 11-23 T G G Kme A P Rme K Q L A T K],peptide microarray binding signal,"[1]; peptide modifications: H3K14me1 H3R17me1, binder concentration: 50 nM",0.0069 ± 0.00032
same,peptide microarray binding signal,"[1]; peptide modifications: H3K14me1 H3R17me1, binder concentration: 500 nM",0.0148 ± 0.001
same,peptide microarray binding signal,"[2]; peptide modifications: H3K14me1 H3R17me1, binder concentration: 10 nM",0.00674 ± 0.00033
same,peptide microarray binding signal,"[2]; peptide modifications: H3K14me1 H3R17me1, binder concentration: 100 nM",0.0121 ± 0.00053
same,peptide microarray binding signal,[3]; [21],0.00587 ± 0.0018
same,peptide microarray binding signal,[3]; [22],0.0114 ± 0.0068
same,peptide microarray binding signal,[4]; [21],0.0084 ± 0.0022
same,peptide microarray binding signal,[4]; [22],0.00427 ± 0.0008
TGGKAPRKQLATK [H3 11-23 T G G Kme2 A P R K Q L A T K],peptide microarray binding signal,"[1]; peptide modifications: H3K14me2, binder concentration: 50 nM",0.00614 ± 7.5e-05
same,peptide microarray binding signal,"[1]; peptide modifications: H3K14me2, binder concentration: 500 nM",0.0148 ± 0.0014
same,peptide microarray binding signal,"[2]; peptide modifications: H3K14me2, binder concentration: 10 nM",0.00806 ± 0.00059
same,peptide microarray binding signal,"[2]; peptide modifications: H3K14me2, binder concentration: 100 nM",0.00928 ± 0.002
same,peptide microarray binding signal,[3]; [23],0.00381 ± 0.00026
same,peptide microarray binding signal,[3]; [24],0.00331 ± 0.00013
same,peptide microarray binding signal,[4]; [23],0.00619 ± 0.00091
same,peptide microarray binding signal,[4]; [24],0.00548 ± 0.0005
